Experimental data published in PubChem BioAssay.
Potency and affinity values are given separately. The source made the active and inactive calls.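 Rule for the calls: active = a fitted half-maximal concentration no higher than twice the top valid tested dose, with signal falling as cells die; inconclusive = flat curve between -70% and -30%, or poor fit; inactive = the rest, including signal rising instead of falling.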

Test: viability loss in HeLa cells – cell-based, ATP luminescence, cherry-pick samples, cytotoxicity control, dose response (AID 687004)
Details: ATP luminescence (CellTiter-Glo), 48 h; series mostly up to 26 µM
In the case of `C[C@@H]1CN([C@H](C)CO)C(=O)CCCn2cc(nn2)CO[C@@H]1CN(C)C(=O)CCCN(C)C`, the outcome is reported as “inactive”. In the case of `C[C@H]1CN([C@@H](C)CO)C(=O)Cc2cc(NS(=O)(=O)c3ccc(F)cc3)ccc2O[C@H]1CN(C)S(=O)(=O)c1ccc(F)cc1`, the outcome is reported as “inactive”. In the case of `CCC(=O)N1[C@@H]2Cn3c(cccc3=O)[C@H]1[C@@H](C(=O)NCc1ccccc1)[C@@H]2CO`, the outcome is reported as “inactive”. For `CCNC(=O)C[C@@H]1CC[C@H]2[C@@H](COC[C@@H](O)CN2S(=O)(=O)c2ccccc2F)O1`, the outcome was “inactive”. With `CNC[C@H]1OCCCC[C@H](C)Oc2ccc(NC(=O)CCCN(C)C)cc2C(=O)N([C@H](C)CO)C[C@@H]1C` the outcome was “inactive”. In the case of `COc1cccc(S(=O)(=O)N(C)C[C@@H]2Oc3ncc(-c4cccc(F)c4)cc3C(=O)N([C@H](C)CO)C[C@@H]2C)c1`, the outcome is reported as “inactive”. For `C[C@H](CO)N1C[C@H](C)[C@H](CN(C)Cc2cccnc2)Oc2ncc(C#CC3(O)CCCC3)cc2C1=O`, the outcome was “inactive”. For `COC(=O)N(C)C[C@H]1OCc2cn(nn2)CCCC(=O)N([C@H](C)CO)C[C@@H]1C`, the outcome was “inactive”. With `C[C@@H]1CN([C@H](C)CO)C(=O)c2cc(NS(=O)(=O)c3ccccc3)ccc2O[C@H]1CN(C)C(=O)NC1CCCCC1` the outcome was “inactive”. In the case of `COc1ccc(CNC(=O)COc2ccc(OC)cc2)cc1`, the outcome is reported as “inactive”. With `CC(=O)NNC(=O)CSc1nnc(-c2ccccc2)c(-c2ccccc2)n1` the outcome was “inactive”. In the case of `CCCN(C)C[C@H]1OCCCC[C@@H](C)Oc2ccc(NC(=O)NC(C)C)cc2C(=O)N([C@@H](C)CO)C[C@H]1C`, the outcome is reported as “inactive”. For `CCOC(=O)CNC(=O)CSc1ncnc2c1cnn2-c1ccc(OC)cc1`, the outcome was “inactive”. With `C[C@H]1CN([C@@H](C)CO)C(=O)CCCn2nncc2CO[C@@H]1CN(C)Cc1cccc(C(F)(F)F)c1` the outcome was “inactive”. For `CCC(=O)N1C[C@H](O)COC[C@@H]2O[C@@H](CC(=O)NCc3ccccc3Cl)CC[C@H]21`, the outcome was “inactive”.
